Data on 195 variants can be found in a collection of fitness landscapes (doi:10.1126/science.1257360).

The full ranking holds about 140,000 sequences; the median of “enrichment ratio after two sorts for PhoP signalling” is about 0, and the highest 2% start at about 11. This excerpt belongs to a sample that is enriched for the highest values.

The chains are these.
B1: PhoQ; a variant is named by its letters at X, in order, P23837 (parent)
chain: MKKLLRLFFPLSLRVRFLLATAAVVLVLSLAYGMVALIGYSVSFDKTTFRLLRGESNLFYTLAKWENNKLHVELPENIDKQSPTMTLIYDENGQLLWAQRDVPWLMKMIQPDWLKSNGFHEIEADVNDTSLLLSGDHSIQQQLQEVREDDDDAEMTHSVAVNVYPATSRMPKLTIVVVDTIPVELKSSYMVWSWFIYVLSANLLLVIPLLWVAAWWSLRPIEALAKEVRELEEHNRELLNPATTRELTSLVRNLNRLLKSERERYDKYRTTLTDLTHSLKTPLXXLQXXLRSLRSEKMSVSDAEPVMLEQISRISQQIGYYLHRASMRGGTLLSRELHPVAPLLDNLTSALNKVYQRKGVNISLDISPEISFVGEQNDFVEVMGNVLDNACKYCLEFVEISARQTDEHLYIVVEDDGPGIPLSKREVIFDRGQRVDTLRPGQGVGLAVAREITEQYEGKIVAGESMLGGARMEVIFGRQHSAPKDE

In this experiment the parent is B1. As to the kind of experiment: enrichment ratio after two sorts for PhoP signalling (ratio (wild type AVST 3.29)); higher = more functional. The following applies: with PhoP (E. coli).
For LITF, the enrichment ratio is no more than 0.25. Regarding ATGN, the enrichment ratio is 3.43. Next, SNVG: 3.21.

Consider HEMR, for which the enrichment ratio is no more than 0.25. Next, PGVC: no more than 0.25. As for SNMH, the figure is 11.9.

In the case of HEMV, the enrichment ratio is no more than 0.25. Next, TGVC: 16.8; HEMI: 12.7; SNWR: no more than 0.25. Regarding SNCH, the enrichment ratio worked out at 7.35. Next, SLVC: no more than 0.25.

On to SNVC, for which the enrichment ratio is 11.5.

As to GGVC, the enrichment ratio is no more than 0.25. As for ANPD, the figure is no more than 0.25; as for TGHW, no more than 0.25; as for KVMG, no more than 0.25. As for IFMF, the figure is no more than 0.25. Next, WNFI: no more than 0.25; ILYP: no more than 0.25; PDCM: no more than 0.25.

For the variant SNHE, the enrichment ratio was no more than 0.25. Next, SNMG: 12.5; SNFE: no more than 0.25.

Turning to SNMS, the enrichment ratio was determined as 12. As for SNMA, the figure is 7.05; as for SNMW, 3.59. In the case of GIVC, the enrichment ratio amounted to 4.3. Turning to GNVG, the enrichment ratio is 2.06.

Take GNVC: the enrichment ratio worked out at 11.6. Turning to SNMD, the enrichment ratio came out at 1.49.

Turning to SNME, the enrichment ratio was found to be 14.4. For SNLW, the enrichment ratio amounted to 7.18. On to YALF, for which the enrichment ratio was 3.8. As for PCNL, the figure is no more than 0.25; as for QLCD, no more than 0.25; as for TKMD, 0.263. For the variant FIAQ, the enrichment ratio was no more than 0.25. FTMY: the enrichment ratio is 4.04. Consider RWMS, for which the enrichment ratio was no more than 0.25. As for GNMF, the figure is 15.2; as for SNMF, 19.4; as for WQCV, no more than 0.25.

As for SLMF, the enrichment ratio worked out at 2.69.

In the case of SQCV, the enrichment ratio amounted to 6.68.

HEVN: the enrichment ratio was no more than 0.25. As for SNCV, the figure is 14.2. Next, GYMF: no more than 0.25; HEPH: no more than 0.25; HEMF: no more than 0.25. For HEPN, the enrichment ratio is 18.8. GIMF: the enrichment ratio worked out at 6.62. Next, EGYW: no more than 0.25.

As for FYIV, the enrichment ratio is no more than 0.25. Take VIWQ: the enrichment ratio was no more than 0.25.

In the case of NEFL, the enrichment ratio was no more than 0.25. As for HMPY, the enrichment ratio was no more than 0.25.

Consider RMDS, for which the enrichment ratio was no more than 0.25. With WDAC, the enrichment ratio was no more than 0.25. As for ILVT, the figure is no more than 0.25. Next, GQDA: no more than 0.25. As for SNLS, the figure is 11.5; as for SNLI, 11.3; as for SNYV, 0.433. SNMI: the enrichment ratio was 19.8. Take SNLT: the enrichment ratio is 7.56. As for SNLA, the figure is 6.53.

As for SNIV, the enrichment ratio was 9.73. With TPLI, the enrichment ratio is no more than 0.25. As for SNMR, the figure is 1.49; as for SNVA, 6.33. SRLI: the enrichment ratio amounted to 6.88. Next, SNMV: 18.5; PWPK: no more than 0.25; GTKI: no more than 0.25. As for MYMW, the figure is no more than 0.25. As for HSYK, the figure is no more than 0.25; as for GPQG, no more than 0.25. For the variant KMHW, the enrichment ratio is no more than 0.25. For GDTD, the enrichment ratio was no more than 0.25. Next, DSIT: no more than 0.25. As for NPMD, the figure is no more than 0.25; as for WFPK, no more than 0.25; as for QDRV, no more than 0.25. As for DPTF, the figure is no more than 0.25. For the variant PMYV, the enrichment ratio was no more than 0.25.

Turning to GYLQ, the enrichment ratio was no more than 0.25. Next, TTLQ: 10.7. Next, QPLQ: no more than 0.25. For the variant VYLQ, the enrichment ratio was no more than 0.25.

Turning to YTLQ, the enrichment ratio worked out at 12.8. Next, VTLQ: 11.3; VFLQ: no more than 0.25; GTLQ: 15.2.

Regarding FTLQ, the enrichment ratio turned out to be 6.79. In the case of SQPR, the enrichment ratio was no more than 0.25. With IAGV, the enrichment ratio is no more than 0.25. For the variant HKDW, the enrichment ratio was no more than 0.25. Next, GERY: no more than 0.25; SAVR: no more than 0.25. As for MMAP, the figure is no more than 0.25; as for RAVP, no more than 0.25; as for WSVY, no more than 0.25. In the case of STPW, the enrichment ratio was no more than 0.25. Consider KYMG, for which the enrichment ratio is no more than 0.25. Next, TING: 13.9; PLTG: no more than 0.25. Consider SLNG, for which the enrichment ratio stood at 0.339. In the case of WLTG, the enrichment ratio is no more than 0.25. For SIGG, the enrichment ratio is 6.86.

Take SLTG: the enrichment ratio is 12.5. For the variant SING, the enrichment ratio was 13.7. Next, KYNG: no more than 0.25; RING: no more than 0.25.

Take NING: the enrichment ratio was no more than 0.25. Next, SIMG: 13.2.

As to DHDM, the enrichment ratio was no more than 0.25. As to DCPT, the enrichment ratio is no more than 0.25. As for ELTP, the figure is no more than 0.25; as for IKSW, no more than 0.25; as for GMDV, no more than 0.25. With TNRI, the enrichment ratio was no more than 0.25. Next, SCYN: no more than 0.25; YRVE: no more than 0.25. On to SFTG, for which the enrichment ratio worked out at 5.29. As for STTG, the figure is 7.62. For SSTG, the enrichment ratio stood at 12.4. Next, SQTG: 9.26; SITG: 16.2. As for KYTG, the enrichment ratio was no more than 0.25.

LIWW: the enrichment ratio is no more than 0.25. Consider TSIP, for which the enrichment ratio was no more than 0.25. IDFC: the enrichment ratio is no more than 0.25. Next, QELP: no more than 0.25. As for CSAT, the figure is no more than 0.25; as for KDAS, no more than 0.25; as for RGAS, no more than 0.25. For the variant ADAS, the enrichment ratio is no more than 0.25.

Take NGAS: the enrichment ratio was 0.365.

TDAS: the enrichment ratio was 11.6. As to TGAS, the enrichment ratio amounted to 14. Next, KSAS: no more than 0.25; CSAS: 36.6. As for PRQF, the figure is no more than 0.25; as for AFYG, no more than 0.25; as for EQHW, no more than 0.25. Take ESQM: the enrichment ratio was no more than 0.25.

As to WSTG, the enrichment ratio is no more than 0.25.

With PICR, the enrichment ratio was no more than 0.25. As for QESQ, the figure is no more than 0.25; as for MQSI, no more than 0.25; as for NESA, no more than 0.25. As for QESA, the figure is no more than 0.25; as for MESI, 12.5; as for MMSI, 8.62. With QESI, the enrichment ratio stood at 7.8. Next, MCSK: no more than 0.25; TESA: 11.7; NESQ: no more than 0.25. Take TESQ: the enrichment ratio stood at 22.8. Next, MCSI: 12.5. Turning to HEMY, the enrichment ratio is no more than 0.25. Next, TSHA: 3; IPQD: no more than 0.25. For HTSR, the enrichment ratio is no more than 0.25. Next, FRDI: no more than 0.25; TEQS: 7.71. GWCG: the enrichment ratio is no more than 0.25.

For the variant TLDG, the enrichment ratio was no more than 0.25. Next, PGHR: no more than 0.25; TESR: 6.55; TESK: 6.64. Next, TESI: 13.5. Consider QGNK, for which the enrichment ratio was no more than 0.25. As for RDYI, the figure is no more than 0.25; as for QMSV, 10.5; as for FFGN, no more than 0.25. Turning to QGGN, the enrichment ratio was 14.7. Next, LTGN: no more than 0.25. As for KSGN, the figure is no more than 0.25; as for NSGN, no more than 0.25. In the case of THGN, the enrichment ratio is no more than 0.25. With TGGN, the enrichment ratio was found to be 13.9.

QPGN: the enrichment ratio was no more than 0.25. Turning to TSGN, the enrichment ratio amounted to 14.9. As for TTGN, the figure is 21.9; as for KCGN, no more than 0.25; as for YTGN, no more than 0.25. As for TNRW, the figure is no more than 0.25. Next, LWKV: no more than 0.25; IVDK: no more than 0.25; EHTD: no more than 0.25. Regarding NKKA, the enrichment ratio is no more than 0.25. Next, MHGI: no more than 0.25; QKAH: no more than 0.25.
